TR SRC2 fluor cs: alters Texas Red total fluorescence, flagging assay interference; actives 0.29% (n = 280,000); AID 1479; Potency, µM (titrated, usually from 106 µM), without a hit: at the highest dose fluorescence change, negative = quenching; TRb/SRC2 Texas Red total fluorescence interference; active means well fitted curve in either direction with a large enough effect; inconclusive means small, poorly fitted or top-dose-only effect; further: potency means the concentration at half of the fitted maximal effect; on the % scale 0 is the no-effect control and ±100 the full control effect
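Flags fluorescent or light-absorbing compounds by total fluorescence, S + 2P, at 555 nm excitation and 632 nm emission. Mixture: 20 nM Texas Red SRC2 peptide, 0.6 uM human TRb LBD, 1 uM T3, 5% DMSO; compound exposure 5 h at ambient temperature.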
TSHR antagonist: antagonists of human thyroid stimulating hormone receptor; P16473; TSHR-expressing cells, TSH-stimulated cAMP HTRF, 2 h; stronger effect = lower value; activity change, negative = inhibition, % at 11.5 µM; actives 0.2% (n = 330,000);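 active means activity change below a set negative limit, meaning inhibition stronger than a set level, cut at about -70% in these data; inconclusive means activity change between two set negative limits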; further: on the % scale 0 is the no-effect control and ±100 the full control effect
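Read-out is FRET at 665 nm (cryptate excitation 337 nm) from a cryptate-tagged anti-cAMP antibody, competed by cell cAMP against cAMP-d2. Compounds are tested on freshly harvested TSHR cells challenged with 4nM TSH (EC80) for 2 hours at 37 deg C.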
Coupling enz: inhibits coupling enzyme system, counter-screen for aldolase hits | coupling enzyme system counterscreen, AmpLite Red fluorescence | activity change, negative = inhibition, % at 58.2 µM, hits read low | actives 0.67% (n = 290,000) | AID 2472; in the data active means activity change below about -30%; further: on the % scale 0 is the no-effect control and ±100 the full control effect
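Final compound at 57.5 uM, incubated 10 min at RT with coupling enzyme reagent (glyceraldehyde-3-phosphate), then 20 min with substrate and AmpLite Red detection. Fluorescence read at 525/598 nm; tests interference with the coupling assay, not aldolase inhibition.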
NPSR antagonist: blocks cAMP signaling of the human neuropeptide S receptor; actives 1% (n = 220,000); Potency, µM (doses to about 38.3 µM), inactives show at the top dose activity change, negative = inhibition, usual class: inhibitors; Q6W5P4; CHO-NPSR cells, cAMP TR-FRET, antagonist mode; further: potency means the concentration at half of the fitted maximal effect; on the % scale 0 is the no-effect control and ±100 the full control effect; nearly all actives have a fitted effect of over 50% in size
TRb-SRC2 inh: disrupts binding of human TR beta to SRC2. Potency, µM (titrated, usually from 106 µM), for the others: top-dose activity change, negative = inhibition, hits mostly inhibitors. P10828. actives 0.065% (n = 280,000). TRbeta-SRC2 peptide binding, fluorescence polarization; receptor liganded with 1 µM T3;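 further: potency means the concentration at half of the fitted maximal effect; plate controls were bound peptide for no effect and peptide without receptor for full effect; nearly all actives have a fitted effect of over 50% in size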
Target sequence (P10828 whole entry, looked up): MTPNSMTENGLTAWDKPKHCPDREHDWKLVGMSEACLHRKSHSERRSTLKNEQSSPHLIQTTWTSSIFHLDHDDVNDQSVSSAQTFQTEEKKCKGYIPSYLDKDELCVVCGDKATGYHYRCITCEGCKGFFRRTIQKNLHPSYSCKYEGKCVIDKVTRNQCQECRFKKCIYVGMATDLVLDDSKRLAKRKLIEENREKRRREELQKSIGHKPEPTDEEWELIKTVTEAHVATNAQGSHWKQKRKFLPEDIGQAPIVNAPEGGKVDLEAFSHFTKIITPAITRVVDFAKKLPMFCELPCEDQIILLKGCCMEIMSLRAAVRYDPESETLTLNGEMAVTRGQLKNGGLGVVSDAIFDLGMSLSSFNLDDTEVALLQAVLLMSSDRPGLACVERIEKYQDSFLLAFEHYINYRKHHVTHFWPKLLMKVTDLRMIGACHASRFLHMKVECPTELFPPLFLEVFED
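Quantitative HTS by FP: 0.6 uM TRb LBD, 20 nM labeled SRC2 20-mer, 1 uM T3, 5% DMSO; 5 hr ambient incubation; % activity per concentration and potencies from concentration series.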
TCR activator: activates T cell receptor signaling; Potency, µM (doses to about 9.22 µM), inactives show top-dose activation of IL-2 secretion, actives largely listed as activators; primary human leukocytes, anti-CD3, IL-2 HTRF, 48 h; 330,000 tested, under 10 active; AID 504894; further: % of control where 0% means no effect
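HTRF read-out of IL-2 secretion: europium cryptate donor excited at 320nm, d2 acceptor emission at 665nm. Cells were primary human leukocytes incubated 48 hr with compounds and a-CD3 beads, supplying TCR signal only.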
* = called active by the depositor; u = inconclusive; x = no result given; ! = a repeat was not active; [ ] = remark or other dose. Only some compounds are listed: those with a hit (about 1% of all), similar ones and a draw of the others. Unless noted, the call rests on the fitted dose curve; in most records, active means well fitted curve in the direction sought with a large enough effect; inconclusive means small, poorly fitted or top-dose-only effect, or another doubt; inactive means no such curve, though single readings can be large; an effect the other way counts as inactive or inconclusive.

SMILES	TR SRC2 fluor cs	TSHR antagonist	Coupling enz	NPSR antagonist	TRb-SRC2 inh	TCR activator
Cc1ccc(C)c(OCC(=O)Nc2ccc(S(=O)(=O)Nc3ccccn3)cc2)c1C	-6%	5	0	4%	9%	2%[46.1 µM]
O=C(Nc1ncc(S(=O)(=O)c2ccc([N+](=O)[O-])cc2)s1)c1cccc2ccccc12	1%[53 µM]	-82*	6	-29%	1%[53 µM]	-8%[46.1 µM]
N/C(=N\O)c1cn(Cc2ccccc2Cl)c2ccccc12	x	-3	-1	x	x	3%
COc1ccc(OC)c(/C=N/c2oc(-c3ccco3)c(-c3ccco3)c2C#N)c1	7%	1	-44*	-1%[46.1 µM]	-5%	6%
CC(=O)Nc1ccc(S(=O)(=O)NC2=C(N3CCN(c4ccc(F)cc4)CC3)C(=O)c3ccccc3C2=O)cc1	-5%	-29	-56*	u	-21%	0%
Cc1nnc(C)c2c(C)n(-c3ccccc3N)c(C)c12	0%	-9	-40*	26%	-4%	5%
CC(C)NC(=O)CSc1nc(-c2cccs2)cc(-c2ccccc2)c1C#N	-2%	10	-1	10µM*	1%	-1%[46.1 µM]
O=S(=O)(c1ccc2ccccc2c1)N1CCOCC1	x	-3	-2	x	x	-5%
Cc1ncc(CO)c2c1OC(C)(C)OC2	-3%	4	8	0%[46.1 µM]	-7%	6%
Cc1ccc2c(c1)sc1nc(-c3cc4cc(Cl)ccc4oc3=O)cn12	-2%	x	x	x	4%	x
Cc1ccc(CCNC(=O)CN2C(=O)COc3ccc(S(=O)(=O)N4CCCCCC4)cc32)cc1	-2%	x	x	x	6%	x
CCOc1ccc(NC(=O)CSc2oc(-c3ccco3)nc2S(=O)(=O)c2ccc(Cl)cc2)cc1	3%	x	x	x	-2%	x
CCCC[n+]1ccn(C2=C([O-])c3ccccc3C(=O)/C2=N\S(=O)(=O)c2ccc(Cl)cc2)c1	-3%	25	-45*	u	-2%	-2%
O=C1c2ccccc2C(=O)N1CCSc1ncn[nH]1	0%	44	0	24%[46.1 µM]	-7%	-10%[46.1 µM]
CCC1CN(C(=O)N2CCC(C(=O)O)CC2)c2cc(C)ccc2O1 (configuration not stated)	0%	x	x	x	2%	x
O=C1Nc2ccc(S(=O)(=O)NCCC3=CCCCC3)c3cccc1c23	1%	3	-34*	-1%[46.1 µM]	-4%	2%
CCc1nnc(SCC(=O)N(C)c2ccccc2)c2cc3sccc3n12	-1%	x	x	x	5%	x
O=C(NCCc1ccccc1)c1cc(-c2cccc(Cl)c2)on1	8%	x	x	x	4%	x
CCNC(=O)c1c(NC(=O)Cc2coc3cc(C)cc(C)c23)sc2c1CCCC2	7%	x	x	x	3%	x
Cc1ccc(C(=O)N2CCN(c3ccc([N+](=O)[O-])cc3-n3cccc3)CC2)cc1	-3%	-3	0	10µM*	-5%	0%
CC(C)(C)NCC(O)COc1ccccc1C(C)(C)C (configuration not stated)	1%	-10	-1	17%[46.1 µM]	1%	2%
COc1ccc(S(=O)(=O)Nc2cc(SCC(=O)O)c(O)c3ccccc23)cc1	x	3	-47*	x	x	13%
CCN(CCCNC(=O)CSc1cc(=O)n(C)c2cc(Cl)ccc12)c1ccccc1	0%	x	x	x	2%	x
CCOc1ccccc1NC(=O)COC(=O)Cc1ccc(-c2ccccc2)cc1	32µM*[quencher]	61	1	-8%	u	-3%[46.1 µM]
Cc1ccc(CNc2nc3ccccc3n3c(C)nnc23)cc1	-19%	x	x	x	-8%	x
SMILES	TR SRC2 fluor cs	TSHR antagonist	Coupling enz	NPSR antagonist	TRb-SRC2 inh	TCR activator
O=C(NNc1cc(N2CCOCC2)nc(N2CCOCC2)n1)c1ccc([N+](=O)[O-])cc1	5%	45	-54*	-15%	u	1%
COc1cc(C(C[N+](=O)[O-])c2c(N)n(C)c(=O)n(C)c2=O)ccc1O (configuration not stated)	-1%	-2	-4	8%	4%	3%
O=[N+]([O-])c1cccc(S(=O)(=O)Nc2nc3ccccc3nc2Nc2cccc(S(=O)(=O)N3CCCCC3)c2)c1	-1%	u	-1	6.3µM*	-13%	1%[46.1 µM]
O=C(Nc1ccc(Cl)c(S(=O)(=O)N2CCOCC2)c1)c1ccc(OCC2CCCO2)cc1 (configuration not stated)	-4%	-87*	-6	-18%	-5%	-5%
CCCCCOC(=O)c1[nH]c2c(c1C)C(=O)C(C(=O)OC)C(C)C2 (configuration not stated)	2%	-6	1	-26%[46.1 µM]	-1%	0%
CN(C)S(=O)(=O)c1ccc(C(=O)NCCS(=O)(=O)N2CCN(c3ccccc3)CC2)cc1	-18%	x	x	x	3%	x
O=C(Cn1c(-c2cccs2)cc2cc(Cl)ccc21)N1CCN(c2ccccc2F)CC1	-18%	x	x	x	0%	x
O=C(NCCc1ccccc1)c1ccccc1Cl	x	16	5	x	x	-4%
COc1ccc(CCNC(=O)CCCn2nc(C)c3sc4ccccc4c3c2=O)c(OC)c1	-2%	x	x	x	-1%	x
Cc1ccc(S(=O)(=O)c2c(N)n(CCCO)c3nc4ccccc4nc23)cc1	0%	-11	0	-17%[46.1 µM]	-10%	1%
O=C1C(NS(=O)(=O)c2cccs2)=C(N2CCN(c3ccccc3)CC2)C(=O)c2ccccc21	-3%	21	-33*	-24%[46.1 µM]	-2%	-29%
CCOC(=O)CSc1nc2sc3c(c2c(=O)n1Cc1ccccc1)CC(C)CC3 (configuration not stated)	-3%	x	x	x	-3%	x
CC(C)(C)C1=CC(=O)C(N2CCOCC2)=CC1=O	6%	16	-58*	12%	2%	-6%[46.1 µM]
Cc1cc(C)cc(C(=O)NC(CC(N)=O)c2ccc(NCCN3CCOCC3)c([N+](=O)[O-])c2)c1 (configuration not stated)	x	29	4	x	x	1%
N#CCc1nn2c3c(cnc2c1C#N)C(=O)CCC3	-6%	20	-32*	5%	-3%	-2%
Cc1cc(C)c(S(=O)(=O)Nc2cc(SCC(=O)O)c(O)c3ccccc23)cc1C	-3%	-14	-53*	-19%	-17%	2%[46.1 µM]
COc1cc(/C=C2\CC/C(=C\c3cc(OC)c(O)c(OC)c3)C2=O)cc(OC)c1O	-18%[53 µM]	-17	-34*	-40%	11%[53 µM]	0%[46.1 µM]
COc1ccccc1/C=N/NC(=O)c1c(-c2ccccc2)noc1C	x	-21	-34*	x	x	-4%
CC(C)[C@H](NC(=O)OC(C)(C)C)c1nnc(S(=O)(=O)Cc2c(F)cccc2Cl)o1	-5%	u	-3	13µM*	-2%	x
CCCCC1=CC2=CC(=O)C(C)(OC(=O)CC)C(=O)C2=CN1C(CO)CO (configuration not stated)	-1%[11.2 µM]	-4	-42*!	28%	6%[11.2 µM]	-4%
N#C/C(=C\c1ccc(-c2cccc(Cl)c2)o1)C(=O)Nc1cccc(C(F)(F)F)c1	0.089µM*[quencher]	x	x	x	u	x
CCC(C)Sc1cccc(-c2nc3ccc(Cl)cn3c2NCc2ccccc2)c1 (configuration not stated)	x	-22	x	x	x	-1%
N#Cc1cccc(N=Cc2c(O)ccc3ccccc23)c1	-1%[53 µM]	8	-38*	5%	-3%[53 µM]	-1%[46.1 µM]

Screening results from PubChem BioAssay.
